Substitutions are numbered along the chain they refer to.
What was measured:
Experiment in all cases: HT-SELEX; high values mean tight binding
Conditions in all cases: protein: recombinant; vector His6-GST; dsDNA, one strand shown
SALL4 ZFC4 WT (HT-SELEX) = target: T1, SALL4 ZFC4 WT (HT-SELEX) (Mus musculus, UniProt Q8BX22 870-940)
T1 sequence: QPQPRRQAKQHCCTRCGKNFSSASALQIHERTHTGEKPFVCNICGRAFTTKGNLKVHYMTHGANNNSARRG
Outline: (§1)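 Purified recombinant mouse SALL4 zinc finger cluster 4 (residues 870–940, 1 µg) was incubated with library DNA (1.5 µg first cycle, 200 ng later) in 100 µl of 10 mM Tris–HCl pH 7.5, 50 mM NaCl, poly(dI-dC) and DTT for 10 min at room temperature, with Ni2+ bead capture and reselection for up to 6 cycles in triplicate. MiSeq reads were scanned for 6-mers. Binding signal is each canonical k-mer's read fraction as fold change relative to the initial random library.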

[1] = target: T2, SALL4 ZFC4 R900W (HT-SELEX) (Mus musculus, UniProt Q8BX22 870-940, R900W)
T2 sequence: T1 sequence with R31W
Outline: as §1

[2] = target: T3, SALL4 ZFC4 G921D (HT-SELEX) (Mus musculus, UniProt Q8BX22 870-940, G921D)
T3 sequence: T1 sequence with G52D
Outline: as §1

| Sequence | binding signal (SALL4 ZFC4 WT (HT-SELEX)) [fold-change vs cycle 0] | binding signal [1] [fold-change vs cycle 0] | binding signal [2] [fold-change vs cycle 0] |
| --- | --- | --- | --- |
| ATACCG | 0.646 ± 0.0192 | 0.699 ± 0.038 | 0.799 ± 0.0271 |
| AAGTTG | 1.18 ± 0.062 | 1.32 ± 0.0296 | 1.29 ± 0.0737 |
| AAACAT | 1.93 ± 0.14 | 1.88 ± 0.0797 | 1.72 ± 0.14 |
| AAGCGT | 0.524 ± 0.0507 | 0.607 ± 0.0218 | 0.726 ± 0.0141 |
| AGTATA | 2.16 ± 0.0916 | 2.13 ± 0.148 | 1.85 ± 0.204 |
| GACTCC | 0.5 ± 0.00838 | 0.594 ± 0.00754 | 0.705 ± 0.0401 |
| GCACAC | 0.35 ± 0.011 | 0.453 ± 0.0146 | 0.583 ± 0.0993 |
| ACCAAC | 0.731 ± 0.0183 | 0.8162 ± 0.00324 | 0.883 ± 0.0212 |
| TAAGTA | 2.21 ± 0.113 | 2.23 ± 0.16 | 1.89 ± 0.229 |
| CACGGA | 0.395 ± 0.0417 | 0.459 ± 0.0312 | 0.571 ± 0.0613 |
| AAATCG | 0.874 ± 0.0288 | 0.918 ± 0.0124 | 1.02 ± 0.0396 |
| CTACAA | 1.17 ± 0.0183 | 1.29 ± 0.0465 | 1.24 ± 0.0556 |
| ACCCGT | 0.418 ± 0.0141 | 0.5 ± 0.0199 | 0.577 ± 0.0315 |
| AGCTAA | 1.15 ± 0.044 | 1.26 ± 0.0399 | 1.27 ± 0.0601 |
| GACGTC | 0.306 ± 0.00649 | 0.386 ± 0.024 | 0.522 ± 0.0468 |
| ATCGAA | 1.17 ± 0.0408 | 1.16 ± 0.0416 | 1.2 ± 0.0145 |
| CCCACA | 0.389 ± 0.0158 | 0.42 ± 0.0162 | 0.523 ± 0.0663 |
| ACCTCT | 0.859 ± 0.0231 | 0.978 ± 0.0308 | 1.02 ± 0.0211 |
| AAACGG | 0.53 ± 0.0454 | 0.652 ± 0.023 | 0.713 ± 0.0232 |
| ACGATG | 0.719 ± 0.0288 | 0.794 ± 0.00845 | 0.87 ± 0.00912 |

| Sequence | binding signal (SALL4 ZFC4 WT (HT-SELEX)) [fold-change vs cycle 0] | binding signal [1] [fold-change vs cycle 0] | binding signal [2] [fold-change vs cycle 0] |
| --- | --- | --- | --- |
| CTCAAC | 0.775 ± 0.0132 | 0.9089 ± 0.00888 | 0.928 ± 0.0107 |
| AACATC | 1.26 ± 0.068 | 1.37 ± 0.098 | 1.34 ± 0.101 |
| CTTCTA | 1.36 ± 0.0301 | 1.53 ± 0.0956 | 1.4 ± 0.104 |
| AGGTCC | 0.419 ± 0.0296 | 0.53 ± 0.0164 | 0.632 ± 0.0514 |
| ATAGGG | 0.829 ± 0.0359 | 0.924 ± 0.0323 | 0.954 ± 0.0273 |
| CACGAG | 0.41 ± 0.0151 | 0.496 ± 0.0211 | 0.599 ± 0.0729 |
| AAAAGG | 1.08 ± 0.0719 | 1.25 ± 0.064 | 1.18 ± 0.0579 |
| AACGCT | 0.549 ± 0.0698 | 0.603 ± 0.0229 | 0.738 ± 0.0676 |
| GATTCA | 1.35 ± 0.0551 | 1.38 ± 0.0852 | 1.33 ± 0.0688 |
| ACCACC | 0.457 ± 0.039 | 0.514 ± 0.0309 | 0.616 ± 0.0424 |
| ATCGGA | 0.708 ± 0.0433 | 0.804 ± 0.0524 | 0.928 ± 0.0274 |
| GTTCTA | 1.28 ± 0.0473 | 1.39 ± 0.0453 | 1.33 ± 0.108 |
| ACCATG | 0.8385 ± 0.0023 | 0.925 ± 0.0262 | 0.997 ± 0.0244 |
| AATGGG | 0.774 ± 0.0508 | 0.854 ± 0.0662 | 0.883 ± 0.0427 |
| ATTTGC | 0.914 ± 0.0535 | 0.9 ± 0.0391 | 0.981 ± 0.0312 |
| GGATCC | 0.489 ± 0.0186 | 0.559 ± 0.0217 | 0.643 ± 0.0527 |
| AAATCC | 1.19 ± 0.0372 | 1.27 ± 0.0238 | 1.24 ± 0.0539 |
| AGGTCG | 0.312 ± 0.0215 | 0.372 ± 0.0129 | 0.511 ± 0.0677 |
| AGGAAC | 0.86 ± 0.0507 | 1.02 ± 0.0591 | 1.04 ± 0.0533 |
| AGCATC | 0.703 ± 0.0384 | 0.804 ± 0.0378 | 0.887 ± 0.0448 |

| Sequence | binding signal (SALL4 ZFC4 WT (HT-SELEX)) [fold-change vs cycle 0] | binding signal [1] [fold-change vs cycle 0] | binding signal [2] [fold-change vs cycle 0] |
| --- | --- | --- | --- |
| AGGTTG | 0.791 ± 0.0234 | 0.894 ± 0.0252 | 0.945 ± 0.0127 |
| AGTAGC | 0.643 ± 0.0074 | 0.756 ± 0.0367 | 0.856 ± 0.0498 |
| AATGCA | 1.12 ± 0.0474 | 1.11 ± 0.069 | 1.15 ± 0.0324 |
| AAAATC | 1.66 ± 0.102 | 1.58 ± 0.0564 | 1.53 ± 0.0679 |
| AATACA | 2.08 ± 0.131 | 1.92 ± 0.0574 | 1.74 ± 0.0979 |
| GTACGA | 0.706 ± 0.0277 | 0.794 ± 0.0311 | 0.843 ± 0.0399 |
| TCCCGA | 0.394 ± 0.0144 | 0.445 ± 0.019 | 0.562 ± 0.0681 |
| GAATTA | 2.39 ± 0.113 | 1.95 ± 0.0992 | 1.75 ± 0.12 |
| GCACTA | 0.57 ± 0.0256 | 0.649 ± 0.0265 | 0.725 ± 0.019 |
| CAAAGG | 0.765 ± 0.046 | 0.898 ± 0.0341 | 0.935 ± 0.0222 |
| ATGTTG | 1.2 ± 0.026 | 1.29 ± 0.0687 | 1.28 ± 0.0984 |
| CACAGA | 0.669 ± 0.0131 | 0.784 ± 0.0217 | 0.8476 ± 0.00739 |
| GACCTA | 0.743 ± 0.0147 | 0.857 ± 0.0141 | 0.926 ± 0.0368 |
| AAACTT | 1.81 ± 0.119 | 1.89 ± 0.128 | 1.68 ± 0.174 |
| AGTTGC | 0.578 ± 0.0388 | 0.664 ± 0.014 | 0.77 ± 0.0363 |
| GTGGAA | 0.745 ± 0.0414 | 0.83 ± 0.0233 | 0.871 ± 0.012 |
| ACAGCA | 0.623 ± 0.0211 | 0.694 ± 0.0191 | 0.793 ± 0.0143 |
| AGATCT | 1.31 ± 0.115 | 1.45 ± 0.063 | 1.47 ± 0.0799 |
| ATTTAG | 1.79 ± 0.0993 | 1.83 ± 0.0928 | 1.64 ± 0.15 |
| AATTGC | 0.939 ± 0.042 | 0.962 ± 0.0218 | 1.04 ± 0.0209 |
